The text below walks through data of PubChem BioAssay (Tox21).

Inconclusive results are not listed. Active and inactive are the calls of the source. Unless noted, calls follow the shape of the full dose curve.

Experiment [1] is described as follows: Nuclear factor erythroid 2-related factor 2/antioxidant responsive element (Nrf2/ARE) small molecule agonists: qHTS cell viability counter screen in human keratinocytes (AID 1919968; active = well fitted curve in the direction sought with a large enough effect in the repeat runs; an effect the other way counts as inactive or inconclusive; also: nearly all actives have a fitted effect of over 55% in size). In outline: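 Parallel cytotoxicity read: KeratinoSens HaCaT cells, compound treatment 23 h, viability by CellTiter-Fluor fluorescence 1 h post-reagent.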
A short description of experiment [2]: Nuclear factor erythroid 2-related factor 2/antioxidant responsive element (Nrf2/ARE) small molecule agonists: luciferase reporter gene qHTS assay in human keratinocytes (AID 1919969). Also: nearly all actives have a fitted effect of over 35% in size. Also: potency is read from the fitted curve at half-maximal effect.
Experiment [3] has as its target Gonadotropin-releasing hormone receptor (Homo sapiens) (UniProt P30968). The experiment can be described thus: Human gonadotropin-releasing hormone receptor (GnRHR) small molecule agonists, calcium flux assay in GnRHR-HEK293 cells (AID 1920063). Also: nearly all actives have a fitted effect of over 35% in size. In outline: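 Calcium flux, agonist mode, human GnRHR stably integrated in HEK293; dye 1 h at 37 C before compound; Ex/Em=480/540 kinetic read, 3 min; 15 concentrations, triplicate.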

Experiment [4] concerns the target KiSS-1 receptor (Homo sapiens) (UniProt Q969F8). Kind of experiment: Human kisspeptin (KISS1R) small molecule agonists, calcium flux assay in KISS1R-HEK293 cells (AID 1920064; active = well fitted curve in the direction sought with a large enough effect in the repeat runs; an effect the other way counts as inactive or inconclusive). In outline: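 Triplicate 15-concentration series were applied to dye-loaded human KISS1R HEK293 cells, and agonist-evoked calcium fluorescence was captured for 3 min.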
Experiment [5] in a line: G protein-coupled receptor (GPCR) small molecule agonists, calcium flux assay: HEK293 wild type cell line counter screen (AID 1920065). A digest of the protocol: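 Non-specific calcium responders were flagged by adding DMSO-dissolved compounds to dye-loaded cells and reading 480/540 nm fluorescence each second for 3 min; ATP served as positive control.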
Experiment [6] is described as follows: p53 small molecule agonists, cell-based qHTS assay with human liver microsomes (AID 1963577). A digest of the protocol:
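p53RE-bla cells, 4,000/well, compound added after 5 h, with human liver microsomes 0.5 mg/mL and NADPH 0.5 mg/mL final; 16 h at 37 C, then LiveBLAzer 2 h RT, fluorescence.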

Experiment [7] is described as follows: p53 small molecule agonists, cell-based qHTS assay with rat liver microsomes (AID 1963578). A digest of the protocol:
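p53RE-bla cells, 4,000/well, pre-incubated 5 h, then given compounds plus rat liver microsomes (0.5 mg/mL final) and NADPH (0.5 mg/mL final). Incubation 16 h at 37 C; beta-lactamase reporter read by LiveBLAzer fluorescence after 2 h at room temperature.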

Experiment [8] can be described thus: p53 small molecule agonists, cell-based qHTS assay with human liver microsomes: qHTS cell viability counter screen (AID 1963579). Also: nearly all actives have a fitted effect of over 45% in size. In outline: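 p53RE-bla cells, 4,000/well, dosed 5 hours after plating, with human liver microsomes (0.5 mg/mL final) plus NADPH (0.5 mg/mL final), 16 hours at 37 C. Viability read as CellTiter-Glo luminescence after 30 min at room temperature.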

Experiment [9] is described as follows: p53 small molecule agonists, cell-based qHTS assay with rat liver microsomes: qHTS cell viability counter screen (AID 1963580). Also: nearly all actives have a fitted effect of over 45% in size. In outline: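 Cytotoxicity counter screen: intracellular ATP read by CellTiter-Glo luminescence in the p53 reporter wells. HCT-116 p53RE-bla cells were treated for 16 h at 37 C alongside rat liver microsomes and NADPH, each 0.5 mg/mL final.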

A short description of experiment [10]: p53 small molecule agonists, cell-based qHTS assay: qHTS cell viability counter screen (AID 1963581). Also: nearly all actives have a fitted effect of over 45% in size. In outline:
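Multiplexed with the reporter read, a CellTiter-Glo step (30 min, room temperature) gauges ATP-based viability of HCT-116 p53RE-bla cells after 16 h compound incubation at 37 C.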

A short description of experiment [11]: p53 small molecule agonists, cell-based qHTS assay (AID 1963582; active = well fitted activation curve with a large enough effect in the signal ratio in the repeat runs, not every such curve was filed as active; the % refers to the signal ratio). A digest of the protocol:
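Beta-lactamase reporter cells (p53RE-bla) treated with compounds for 16 h at 37 C; FRET substrate, 2 h, room temperature; fluorescence intensity.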

In experiment [12] the target is 5-hydroxytryptamine receptor 2A (Homo sapiens) (UniProt P28223). Kind of experiment: 5-hydroxytryptamine receptor 2A (HTR2A) small molecule antagonists, cell-based qHTS assay (AID 1963586). Also: nearly all actives have a fitted effect of over 45% in size. A digest of the protocol: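 CHO cells stably expressing human HTR2A were plated for 18 h at 37 C, then loaded with calcium dye for 1 h. Compounds were preincubated 5 min at room temperature before DOI (4 nM solution) was added. Kinetic fluorescence was read for 3 min.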
5-hydroxytryptamine receptor 2A (Homo sapiens), sequence (P28223 whole entry, looked up): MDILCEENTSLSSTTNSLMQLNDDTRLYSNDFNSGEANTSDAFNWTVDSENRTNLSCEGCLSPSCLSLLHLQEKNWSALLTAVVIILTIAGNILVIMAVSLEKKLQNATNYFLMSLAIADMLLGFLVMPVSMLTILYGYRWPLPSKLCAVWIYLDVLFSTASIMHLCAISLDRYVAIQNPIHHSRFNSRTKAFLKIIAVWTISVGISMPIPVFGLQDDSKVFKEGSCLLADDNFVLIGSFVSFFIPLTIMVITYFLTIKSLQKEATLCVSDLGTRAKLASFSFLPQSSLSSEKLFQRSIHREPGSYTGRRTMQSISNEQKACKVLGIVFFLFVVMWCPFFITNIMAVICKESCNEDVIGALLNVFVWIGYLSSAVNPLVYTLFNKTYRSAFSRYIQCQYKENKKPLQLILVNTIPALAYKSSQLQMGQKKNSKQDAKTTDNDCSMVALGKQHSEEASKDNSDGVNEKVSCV

Experiment [13] shares this target. The experiment can be described thus: 5-hydroxytryptamine receptor 2A (HTR2A) small molecule agonists, cell-based qHTS assay (AID 1963587). Also: nearly all actives have a fitted effect of over 30% in size. A digest of the protocol: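 Kinetic calcium-flux fluorescence (2 min, 1 sec intervals) after compound addition in agonist mode. HTR2A-CHO cells were cultured 18 h, then dye-loaded 1 h at 37 C.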
Experiment [14] concerns the target Muscarinic acetylcholine receptor M1 (Homo sapiens) (UniProt P11229). Kind of experiment: Cholinergic receptor muscarinic 1 (CHRM1) small molecule antagonists, cell-based qHTS assay (AID 1963588). Also: nearly all actives have a fitted effect of over 40% in size. A digest of the protocol: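 Compounds were tested at 15 concentrations in three independent runs. Dye-loaded CHRM1-CHO cells were exposed 5 min at room temperature before stimulation by acetylcholine added at 50nM. Intracellular calcium was read kinetically on FDSS for 3 min.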

Experiment [15] shares this target. The experiment can be described thus: Cholinergic receptor muscarinic 1 (CHRM1) small molecule agonists, cell-based qHTS assay (AID 1963589). Also: nearly all actives have a fitted effect of over 35% in size. In outline: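 qHTS, 15-point titration, 3 independent runs: compounds pin-transferred onto dye-loaded CHRM1-CHO cells (human M1), calcium fluorescence followed every second to detect agonism.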
Experiment [16] can be described thus: cAMP Responsive Elements (CRE) small molecule agonists, cell-based qHTS assay (AID 1963590). In outline:
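Quantitative HTS for CRE agonists: HEK 293T CRE-bla cells, overnight plating, 3 h compound incubation at 37 C/5% CO2, then 2 h room-temperature LiveBLAzer B/G FRET substrate loading.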

Experiment [17] can be described thus: cAMP Responsive Elements (CRE) small molecule antagonists, cell-based qHTS assay (AID 1963591; active = well fitted inhibition curve with a large enough effect in the signal ratio in the repeat runs, not every such curve was filed as active; the % refers to the signal ratio). A digest of the protocol:
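Fluorescence intensity from cleaved LiveBLAzer B/G substrate (2 h, room temperature) quantified CRE-bla activity in HEK 293T cells exposed 3 h to compound with 0.25 uM final NKH477.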

Experiment [18] addresses Beta-2 adrenergic receptor (Homo sapiens) (UniProt P07550). Kind of experiment: Adrenergic beta2 receptor (ADRB2) small molecule antagonists, cell-based qHTS assay (AID 1963592). Also: series mostly up to about 92 µM; nearly all actives have a fitted effect of over 50% in size. A digest of the protocol:
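Assay format: CHO-ADRB2 cells, 18-20hr seeding at 37C/5% CO2, then compound plus 1nM isoproterenol agonist mix for 0.5hr RT. Homogeneous time-resolved fluorescence cAMP detection after 1hr, expressed as 665/615 nm ratio.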

For experiment [19], the target named is D(2) dopamine receptor (Homo sapiens) (UniProt P14416). The experiment can be described thus: Dopamine D2 receptor (DRD2) small molecule agonists, cell-based qHTS assay (AID 1963594). Also: nearly all actives have a fitted effect of over 35% in size. In outline: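 cAMP accumulation in DRD2-HEK293 cells measured by HTRF after 1 h detection; compounds added 10 min before NKH477 (200nM […]) forskolin-analogue stimulation, 30 min at room temperature, with Ro20-1724 present at 0.1 mM final.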
D(2) dopamine receptor (Homo sapiens), sequence (P14416 whole entry, looked up): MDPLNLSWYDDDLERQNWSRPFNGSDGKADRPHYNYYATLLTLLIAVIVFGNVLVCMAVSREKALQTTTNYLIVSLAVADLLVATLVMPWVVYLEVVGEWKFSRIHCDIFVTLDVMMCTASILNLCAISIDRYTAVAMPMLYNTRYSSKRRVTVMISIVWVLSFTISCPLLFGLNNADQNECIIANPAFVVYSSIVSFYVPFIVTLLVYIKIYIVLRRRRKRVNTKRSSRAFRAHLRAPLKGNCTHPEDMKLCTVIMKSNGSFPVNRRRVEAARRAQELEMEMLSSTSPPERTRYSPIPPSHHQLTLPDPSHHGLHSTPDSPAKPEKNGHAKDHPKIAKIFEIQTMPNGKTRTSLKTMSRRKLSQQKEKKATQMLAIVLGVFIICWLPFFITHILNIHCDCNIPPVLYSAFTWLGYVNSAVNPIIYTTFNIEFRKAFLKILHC

Experiment [20] has the same target. Kind of experiment: Dopamine D2 receptor (DRD2) small molecule antagonists, cell-based qHTS assay (AID 1963595; active = well fitted inhibition curve with a large enough effect in the signal ratio in the repeat runs, with a control signal flat; the % refers to the signal ratio). In outline: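 Antagonism was scored as restored cAMP in HEK293-DRD2 cells. These cells were stimulated with 200 nM NKH477 and 12 nM quinpirole for 30 min at room temperature, in the presence of 0.1 mM Ro20-1724.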

Beta-2 adrenergic receptor (Homo sapiens), sequence (P07550 whole entry, looked up): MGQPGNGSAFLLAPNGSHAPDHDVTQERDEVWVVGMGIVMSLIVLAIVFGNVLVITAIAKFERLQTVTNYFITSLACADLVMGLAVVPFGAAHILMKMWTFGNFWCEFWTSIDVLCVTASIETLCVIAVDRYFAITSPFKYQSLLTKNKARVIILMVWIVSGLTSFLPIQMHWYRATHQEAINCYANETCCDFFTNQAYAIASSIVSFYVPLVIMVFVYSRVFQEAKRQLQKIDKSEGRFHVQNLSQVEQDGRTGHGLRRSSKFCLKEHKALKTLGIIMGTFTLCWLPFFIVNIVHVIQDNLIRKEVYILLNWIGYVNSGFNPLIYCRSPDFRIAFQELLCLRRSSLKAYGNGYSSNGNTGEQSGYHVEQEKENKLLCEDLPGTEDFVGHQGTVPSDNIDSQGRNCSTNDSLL
Gonadotropin-releasing hormone receptor (Homo sapiens), sequence (P30968 whole entry, looked up): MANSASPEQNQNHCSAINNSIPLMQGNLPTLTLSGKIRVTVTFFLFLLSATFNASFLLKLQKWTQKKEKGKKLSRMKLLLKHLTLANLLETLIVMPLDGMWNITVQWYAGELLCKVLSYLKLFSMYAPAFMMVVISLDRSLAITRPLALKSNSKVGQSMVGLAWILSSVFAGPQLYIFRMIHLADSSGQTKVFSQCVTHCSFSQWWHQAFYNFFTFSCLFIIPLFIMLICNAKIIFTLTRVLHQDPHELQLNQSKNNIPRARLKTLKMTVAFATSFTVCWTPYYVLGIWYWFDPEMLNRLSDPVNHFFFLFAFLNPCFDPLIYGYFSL
KiSS-1 receptor (Homo sapiens), sequence (Q969F8 whole entry, looked up): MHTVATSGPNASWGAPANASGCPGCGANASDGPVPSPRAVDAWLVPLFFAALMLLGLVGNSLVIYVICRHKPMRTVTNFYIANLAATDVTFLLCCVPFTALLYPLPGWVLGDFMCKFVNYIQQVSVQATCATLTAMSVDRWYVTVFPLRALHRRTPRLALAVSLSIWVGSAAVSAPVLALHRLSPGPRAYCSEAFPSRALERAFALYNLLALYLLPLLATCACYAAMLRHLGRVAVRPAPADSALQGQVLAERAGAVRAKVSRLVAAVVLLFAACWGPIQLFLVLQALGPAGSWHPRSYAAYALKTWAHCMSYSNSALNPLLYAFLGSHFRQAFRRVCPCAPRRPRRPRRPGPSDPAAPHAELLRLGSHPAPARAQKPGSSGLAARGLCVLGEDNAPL
Muscarinic acetylcholine receptor M1 (Homo sapiens), sequence (P11229 whole entry, looked up): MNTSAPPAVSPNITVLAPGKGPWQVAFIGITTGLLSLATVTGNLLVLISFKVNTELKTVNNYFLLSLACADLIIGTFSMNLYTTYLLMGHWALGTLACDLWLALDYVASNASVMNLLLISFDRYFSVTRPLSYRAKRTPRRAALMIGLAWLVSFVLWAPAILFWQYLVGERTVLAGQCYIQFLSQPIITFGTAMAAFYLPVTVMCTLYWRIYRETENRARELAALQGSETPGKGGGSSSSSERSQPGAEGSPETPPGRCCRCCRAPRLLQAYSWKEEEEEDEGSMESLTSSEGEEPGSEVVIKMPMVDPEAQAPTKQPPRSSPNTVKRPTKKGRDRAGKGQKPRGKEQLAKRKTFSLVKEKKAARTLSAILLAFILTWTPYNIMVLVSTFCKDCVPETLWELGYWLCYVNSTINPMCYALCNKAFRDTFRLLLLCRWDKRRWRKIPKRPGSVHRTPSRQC

As for `Oc1ccc(Sc2ccc(O)cc2)cc1`, the Potency result in experiment [1], in experiment [3], in [4], in [5], in experiment [6] and in [7] was “inactive” in each case. The Potency result in experiment [8], in experiment [9], in experiment [10], in [11], in experiment [12] and in experiment [13] was “inactive” in each case. The Potency entry in experiment [14], in experiment [15], in experiment [16], in experiment [17], in experiment [18] and in experiment [19] was “inactive” each time. Also, in [20], the Potency entry is “inactive”. Moreover, in [2], the Potency is 57.2 µM (active).

As to `C=C(C)C(=O)OCCCCCCCCCCCCC`, the Potency entry in experiment [1], in experiment [2], in experiment [3], in [4], in experiment [5] and in [6] was “inactive” in each case. The Potency entry in experiment [7], in [8], in [9], in experiment [10], in experiment [11] and in [12] was “inactive” in each case. The Potency entry in experiment [13], in [14], in experiment [15], in [16], in [17] and in experiment [18] was “inactive” throughout. Further, the Potency entry in experiment [19] and in experiment [20] was “inactive” throughout.

For `C[N+](C)(C)CC(O)CCl` (centres undefined), the Potency result in experiment [1], in [2], in experiment [3], in experiment [4], in [5] and in [6] was “inactive” in each case. Moreover, the Potency result in experiment [7], in experiment [8], in experiment [9], in experiment [10], in experiment [11] and in experiment [12] was “inactive” each time. The Potency result in experiment [13], in experiment [14], in experiment [15], in [16], in experiment [17] and in [18] was “inactive” in each case. For the same compound, the Potency entry in [19] and in experiment [20] was “inactive” in each case.

With `O=C(Nc1ccc([N+](=O)[O-])cc1)Nc1ccc([N+](=O)[O-])cc1` (tested in a mixture with another compound), the Potency result in [1], in [2], in experiment [3], in experiment [4], in [5] and in experiment [6] was “inactive” throughout. Further, the Potency result in experiment [7], in experiment [8], in experiment [9], in [10], in experiment [11] and in [12] was “inactive” in each case. Further, the Potency entry in experiment [13], in experiment [14], in experiment [15], in experiment [16], in [17] and in [18] was “inactive” throughout. For the same compound, the Potency entry in [19] and in [20] was “inactive” in each case.

On to `CCOC(=O)c1ccc(O)c(O)c1`, for which the Potency result in experiment [1], in [2], in experiment [3], in experiment [4], in [5] and in experiment [6] was “inactive” throughout. The Potency entry in experiment [7], in [8], in experiment [9], in experiment [10], in experiment [11] and in experiment [12] was “inactive” throughout. Moreover, the Potency entry in experiment [13], in [14], in [15], in experiment [16], in [17] and in [18] was “inactive” in each case. The Potency entry in [19] and in experiment [20] was “inactive” throughout.

For `CCCCC(=O)N(C)C`, the Potency entry in experiment [1], in experiment [2], in experiment [3], in experiment [4], in experiment [5] and in [6] was “inactive” throughout. In addition, the Potency result in experiment [7], in experiment [8], in experiment [9], in experiment [10], in [11] and in [12] was “inactive” in each case. Besides, the Potency entry in [13], in [14], in experiment [15], in experiment [16], in [17] and in experiment [18] was “inactive” throughout. Also, the Potency result in [19] was “inactive”.

Turning to `O=C(O)CC(=O)O`, the Potency entry in [1], in [2], in experiment [3], in experiment [4], in [5] and in experiment [6] was “inactive” each time. Moreover, the Potency result in experiment [7], in [8], in experiment [9], in experiment [10], in [11] and in experiment [12] was “inactive” in each case. The Potency result in [13], in [14], in [15], in [16], in [17] and in [18] was “inactive” throughout. Also, the Potency entry in experiment [19] and in experiment [20] was “inactive” in each case.
